# Rows were chosen to be rich in hits. Some 5.7% of all compounds tested hit in one or more screens of this group.
# PI5P4Ka inh: PI5P4K alpha (human) kinase inhibition | P48426 | PI5P4Kalpha enzyme, ADP-Glo luminescence, 60 min; hits give low values | max response, % | 330,000 tested, 1.2% active | AID 652105; active = max response of -50% or lower; inconclusive = between -30% and -50%; inactive = -30% or higher; also: value at the top dose of about 77 µM; % is scaled to controls: 0 for no effect and ±100 for the full control effect
#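 qHTS, 1536-well: enzyme/substrate mix, compound by pin tool, 5 microM ATP final; RT 60 min; ADP-Glo reagents 1 (45 min) then 2 (30 min); luminescence.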
# HP1b binding inh: HP1-beta chromodomain-methylated histone interaction inhibition | P83916 | AlphaScreen HP1-beta / biotin-H3K9me3 peptide binding | Potency, µM (highest dose often 114 µM), for inactives: top-dose activity change, negative = inhibition, hits mostly inhibitors | 390,000 tested, 0.56% active | AID 540317; also: potency is read from the fitted curve at half-maximal effect; nearly all actives have a fitted effect of over 70% in size
#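 AlphaScreen: HP1-beta (50 nM) preformed 30 min with biotin-H3(1-18)K9me3 peptide (50 nM) in PBS pH 7.4, 0.01% Tween-20. Compound added for 30 min at RT, then streptavidin donor/nickel chelate acceptor beads (10 ug/mL) for 30 min.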
# JMJD2A Tudor inh: inhibitors of human JMJD2A Tudor domain; AlphaScreen JMJD2A-Tudor / H3K4me3 peptide binding; Potency, µM (titrated, usually from 114 µM), without a hit: at the top dose activity change, negative = inhibition, most hits filed as inhibitors; 390,000 tested, 4.4% active; also: potency is read from the fitted curve at half-maximal effect; % is scaled to controls: 0 for no effect and ±100 for the full control effect; nearly all actives have a fitted effect of over 50% in size
# KDM4E inh: blocks human JMJD2E demethylase activity. B2RXH2. JMJD2E catalytic domain, FDH-coupled NADH fluorescence (FDH is formaldehyde dehydrogenase). Potency, µM (series often up to 57.1 µM), without a hit: at the highest dose activity change, negative = inhibition, actives largely listed as inhibitors. 230,000 tested, 1.6% active. AID 2147; active = well fitted inhibition curve with a large enough effect, not every such curve was filed as active; inconclusive = small, poorly fitted or top-dose-only effect, or another doubt; inactive = no such curve, though single readings can be large or run the other way;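 also: potency is read from the fitted curve at half-maximal effect; 0% = wells with enzyme and -100% = buffer wells without enzyme; nearly all actives have a fitted effect of over 50% in size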
# BAZ2B inh: inhibitors of human BAZ2B bromodomain | AlphaScreen BAZ2B-H3K14Ac peptide displacement | Potency, µM (doses to about 114 µM), inactives show top-dose activity change, negative = inhibition, most hits filed as inhibitors | Q9UIF8 | 360,000 tested, 4.4% active | AID 504333; also: potency is read from the fitted curve at half-maximal effect; % is scaled to controls: 0 for no effect and ±100 for the full control effect; nearly all actives have a fitted effect of over 60% in size
#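 BAZ2B 50 nM plus b-H3(5-23)K14Ac 50 nM, PBS pH 7.4/0.01% Tween-20, 30 min RT; compound added (max 110 uM), 30 min RT; streptavidin donor/Ni-chelate acceptor beads 10 ug/mL final, 20 min dark; AlphaScreen read.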
# L3MBTL1 inh: blocks human L3MBTL1; Q9Y468; Potency, µM (doses to about 57.1 µM), for inactives: at the top dose activity, negative = inhibition, actives largely listed as inhibitors; AID 485360; 230,000 tested, 0.66% active; AlphaScreen L3MBTL1–H3K9me1 peptide binding; also: potency is read from the fitted curve at half-maximal effect; % is scaled to controls: 0 for no effect and ±100 for the full control effect; nearly all actives have a fitted effect of over 60% in size
# Target sequence (Q9Y468 whole entry, looked up): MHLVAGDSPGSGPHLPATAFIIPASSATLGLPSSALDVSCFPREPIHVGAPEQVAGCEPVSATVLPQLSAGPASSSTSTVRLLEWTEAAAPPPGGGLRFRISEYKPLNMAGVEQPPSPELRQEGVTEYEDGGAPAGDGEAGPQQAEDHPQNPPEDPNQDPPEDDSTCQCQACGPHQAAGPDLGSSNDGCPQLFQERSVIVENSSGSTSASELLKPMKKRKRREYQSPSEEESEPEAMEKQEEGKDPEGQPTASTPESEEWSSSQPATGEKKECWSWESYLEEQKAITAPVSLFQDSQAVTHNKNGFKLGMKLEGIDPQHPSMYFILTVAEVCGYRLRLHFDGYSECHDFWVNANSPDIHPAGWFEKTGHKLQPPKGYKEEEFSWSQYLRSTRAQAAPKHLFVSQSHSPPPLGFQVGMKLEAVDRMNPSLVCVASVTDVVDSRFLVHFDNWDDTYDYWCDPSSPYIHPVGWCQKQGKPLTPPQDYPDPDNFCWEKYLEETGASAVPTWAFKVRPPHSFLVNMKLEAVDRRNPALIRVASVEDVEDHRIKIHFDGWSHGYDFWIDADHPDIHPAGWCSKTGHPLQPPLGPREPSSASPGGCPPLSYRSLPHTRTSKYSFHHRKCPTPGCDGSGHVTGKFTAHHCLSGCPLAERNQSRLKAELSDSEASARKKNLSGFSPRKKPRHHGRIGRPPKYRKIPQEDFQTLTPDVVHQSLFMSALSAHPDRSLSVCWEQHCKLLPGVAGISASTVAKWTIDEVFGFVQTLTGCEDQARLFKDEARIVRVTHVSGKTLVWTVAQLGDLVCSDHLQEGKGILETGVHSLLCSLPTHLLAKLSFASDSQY
#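 First, the protein-peptide complex forms for 30 min at room temperature (L3MBTL1 50 nM, biotinylated H3K9me1 peptide 75 nM). Next, compounds are pin-transferred and incubated 30 min. Finally, AlphaScreen beads are added and read after 30 min.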
# Starred values were filed as active, the others as inactive; ? = inconclusive; · = no result given; [ ] = dose if it differs, or a comment. Unless noted, calls follow the shape of the dose curve; as a rule, active = well fitted inhibition curve with a large enough effect; inconclusive = small, poorly fitted or top-dose-only effect; inactive = no such curve, though single readings can be large or run the other way.
SMILES,PI5P4Ka inh,HP1b binding inh,JMJD2A Tudor inh,KDM4E inh,BAZ2B inh,L3MBTL1 inh
CC1(C)CC(Cc2nc(=S)[nH][nH]2)C(=O)O1 (stereo unspecified),-3,24%,50µM*,-11%,?,37%
COc1ccc(C(=O)n2nc(-c3ccco3)nc2NCc2cccs2)cc1,·,-5%,-15%,·,-24%,·
COc1cc(C(=O)Nc2sc(C)c(C)c2C(=O)O)cc(OC)c1OC,-3,22%,-26%,-3%,14%,62%
CCOC(=O)C1CCN(Cc2cccc(Oc3ccccc3)c2)CC1,4,-19%,22µM*,·,56µM*,1%
COCCn1c(SCc2cc(=O)n3ccsc3n2)nnc1-c1ccncc1,2,6%,40µM*,1%,-16%,·
CC(C)[C@H](NC(=O)c1ccccc1)C(=O)O,-3,1%,-18%,6%,-13%,·
O=C(/C=C/c1ccc(Br)cc1)NC(=S)NNC(=O)c1ccco1,-52*,12%,-16%,?,7%,16%
COc1cc(/C=C2\SC(=S)NC2=O)ccc1OS(=O)(=O)c1ccccc1,·,·,·,-11%,45µM*,-23%
CCN1CCc2c(C#N)c(N3CCCCC3)nc(NCc3ccccc3)c2C1,-4,-20%,?,?,56µM*,·
Cc1c(/C=C/C(=O)c2cccs2)cnn1C,?,?,28µM*,?,6%,-2%
COC(=O)C1=C(C)NC(C)=C(C(=O)OCC(C)C)C1c1ccccc1[N+](=O)[O-] (stereo unspecified),?,16µM*,20µM*,·,·,·
Cc1ccccc1-c1noc(-c2nnn(-c3ccccc3C)c2N)n1,·,60%,-25%,·,-5%,·
CC(C)(C)OC(=O)CNC(=O)c1nc[nH]c1C(=O)N1CCN(C(=O)OC(C)(C)C)CC1,-7,24%,-3%,·,-7%,6%
CCOc1ccc(NC(=S)NCCCn2ccnc2)cc1,-6,31%,-5%,-1%,0%,-1%
O=C1C=CC(=Nc2ccc3c(c2)Cc2cc(F)ccc2-3)O1,-58*,?,?,·,·,·
Cc1cccc(-n2cc(CN3CCN(c4ccccn4)CC3)c(-c3cccc(F)c3)n2)c1,12,48%,-9%,?,-20%,-13%
CCCCc1ccc(NC(=S)NCc2cccc(OC)c2)cc1,16,47%,0%,-9%,-1%,10%
Cc1ccc(OCc2n[nH]c(=S)n2-c2ccc(Br)cc2)cc1,-8,2%,-35%,·,-33%,-9%[2.29 µM]
CCn1cc(/C=C(\NC(=O)c2ccccc2Cl)C(=O)NCCCn2ccnc2)c2ccccc21,·,5%,?,·,?,·
CCCCC1=CC2=CC(=O)C(C)(OC(=O)c3cccs3)C(=O)C2=CO1 (stereo unspecified),-87*,7%,?,-7%,·,·
CC(C)N1CCc2c(sc(NC(=S)NC(=O)c3ccccc3)c2C#N)C1,-51*,-19%[57 µM],?,-5%,?,-13%
CCOC(=O)c1c(C)[nH]c(CCC(=O)NCc2ccc(CC)cc2)c1C,·,22%[57 µM],-6%,·,3%,·
O=C1CS(=O)(=O)C2(C(=O)N(Cc3ccccc3Cl)c3ccccc32)N1c1ccc(F)cc1 (stereo unspecified),·,-13%,-30%,·,-3%[57.1 µM],·
CCOc1ccc(C(=O)Nc2cc(-c3nc4ccccc4[nH]3)ccc2Cl)cc1[N+](=O)[O-],-12,0%,79µM*,-8%,-11%,-2%
CCc1ccc(NC(=O)N(CCN2CCOCC2)Cc2ccc3c(c2)CCCN3CC)cc1,·,28µM*,22µM*,4%,?,·
Cc1ccc(N2CCN(S(=O)(=O)c3ccc4c(c3)CC(=O)N4)CC2)cc1,·,·,-28%[229 µM],·,·,·
